# Among all 3,200 compounds or so, about 110 (3.4%) showed an effect of 50% or more. The entries come from a sample that favours strong results as a whole.
# Tested on: T1, V. cholerae SAD30
# T1 construct: SAD30
# Parameters: species or system S. aureus MSSA476 (TSB) or V. cholerae SAD30 (LB); 384-well bacterial growth screen at 25 uM, OD600 relative to DMSO control
# Conditions: relative growth, OD600, LB; 25 µM; inhibitor
row,SMILES,% of control remaining [%]
1,"CSc1cccc(-n2c(C)cc(C(=O)CCl)c2C)c1 [10-J16, 2-chloro-1-{2,5-dimethyl-1-[3-(methylsulfanyl)phenyl]-1H-pyrrol-3-yl}ethan-1-one]",105.825
2,"O=C(CCl)c1c[nH]c2ccccc12 [10-B05, 2-chloro-1-(1H-indol-3-yl)ethan-1-one]",108.475
3,"CS(=O)(=O)NCCc1ccc(C(=O)CCl)cc1 [10-D06, N-{2-[4-(2-chloroacetyl)phenyl]ethyl}methanesulfonamide]",99.5909
4,"Cc1ccc(SCCNC(=O)CCl)cc1 [4-K21, 2-chloro-N-{2-[(4-methylphenyl)sulfanyl]ethyl}acetamide]",111.279
5,"NC(=O)c1coc(C(=O)CCl)c1 [10-C05, 5-(2-chloroacetyl)furan-3-carboxamide]",96.1621
6,"Cc1ccc(NC(=O)N2CCSSCC2)c(C)c1 [10-F11, N-(2,4-dimethylphenyl)-1,2,5-dithiazepane-5-carboxamide]",95.0711
7,"COc1ccc(NC(=O)c2ccccc2NC(=O)CCl)cc1 [4-L05, 2-(2-chloroacetamido)-N-(4-methoxyphenyl)benzamide]",109.209
8,"O=C1C=CC(=O)N1c1ccc(Oc2ccccc2)cc1 [10-F17, 1-(4-phenoxyphenyl)-2,5-dihydro-1H-pyrrole-2,5-dione]",26.1835
9,"O=C1C=CC(=O)N1c1ccc(SC(F)F)cc1 [10-A18, 1-{4-[(difluoromethyl)sulfanyl]phenyl}-2,5-dihydro-1H-pyrrole-2,5-dione]",28.9889
10,"Cc1cc(C(=O)CCl)c(C)n1-c1cccc([N+](=O)[O-])c1 [10-B16, 2-chloro-1-[2,5-dimethyl-1-(3-nitrophenyl)-1H-pyrrol-3-yl]ethan-1-one]",67.329
11,"N#Cc1ccc2c(c1)CCN2C(=O)CCl [5-N09, 1-(2-chloroacetyl)-2,3-dihydro-1H-indole-5-carbonitrile]",93.4748
12,"O=C(CCl)NCCSc1ccccc1 [4-G21, 2-chloro-N-[2-(phenylsulfanyl)ethyl]acetamide]",113.522
13,"O=C(CCl)Nc1nccc(Cl)n1 [6-C19, 2-chloro-N-(4-chloropyrimidin-2-yl)acetamide]",88.7288
14,"O=C1C=CC(=O)N1CCCCO [10-K07, 1-(4-hydroxybutyl)-2,5-dihydro-1H-pyrrole-2,5-dione]",17.4557
15,"C=CC(=O)N1CCC(NC(C)=O)(c2noc(C)n2)C1 (stereo not drawn) [2-G16, N-[3-(5-methyl-1,2,4-oxadiazol-3-yl)-1-(prop-2-enoyl)pyrrolidin-3-yl]acetamide]",100.077
16,"Cc1ccc(NC(=O)C(C)Cl)cc1S(=O)(=O)N1CCOCC1 (stereo not drawn) [5-D22, 2-chloro-N-[4-methyl-3-(morpholine-4-sulfonyl)phenyl]propanamide]",107.429
17,"N#CC(=Cc1c(F)cccc1F)C(=O)Nc1ccccc1F [9-J12, 2-cyano-3-(2,6-difluorophenyl)-N-(2-fluorophenyl)prop-2-enamide]",94.2896
18,"O=C(CCl)c1ccc(Cl)c(Cl)c1 [10-L16, 2-chloro-1-(3,4-dichlorophenyl)ethan-1-one]",0
19,"Cc1cccc(Cl)c1CCCNC(=O)CCl [7-F04, 2-chloro-N-[3-(2-chloro-6-methylphenyl)propyl]acetamide]",91.9874
20,"NS(=O)(=O)c1cccc(N2C(=O)C=CC2=O)c1 [10-I05, 3-(2,5-dioxo-2,5-dihydro-1H-pyrrol-1-yl)benzene-1-sulfonamide]",102.396
21,"CC(NC(=O)CCl)c1cn(-c2ccccc2)nn1 (stereo not drawn) [5-O06, 2-chloro-N-[1-(1-phenyl-1H-1,2,3-triazol-4-yl)ethyl]acetamide]",103.73
